Results on 26 compounds are retold here after the supplement of paper PMC9262897, “Low-cost anti-mycobacterial drug discovery using engineered E. coli” (Nature Communications, 2022).

Structures can show the parent of a compound that is named as a salt. ± gives the standard deviation of the averaged measurements.

For this test, the system named is E. coli TESEC Mtb Asd. The experiment in a line: growth (OD600 after 10 h); higher = more growth (less inhibition). As to conditions: arabinose induction (level): High; compound 0.1 mM; raw OD600 reference: median of DMSO wells 0.331, cell-free background 0.041. The procedure:
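TESEC E. coli strains in which the native enzyme is deleted and replaced by arabinose-inducible Mtb Asd, DapB, CysH or TrpD, each grown in its selective medium. Strains were screened against the Prestwick library at 0.1 mM and 1% DMSO in 384-well format at low and high arabinose induction. Growth is read as OD600 after 10 h in triplicate.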
`CN(C(=O)C(Cl)Cl)c1ccc(OC(=O)c2ccco2)cc1` [Diloxanide furoate]: the growth worked out at 0.366 ± 0.011.
Next, `Cc1c(Cl)cccc1Nc1ccccc1C(=O)O` [Tolfenamic acid]: 0.0513 ± 0.0022; `COc1ccc(C(=O)CC(=O)c2ccc(C(C)(C)C)cc2)cc1` [Avobenzone]: 0.277 ± 0.068; `NCc1ccccc1CC(=O)N[C@@H]1C(=O)N2C(C(=O)O)=C(CSc3nnnn3CC(=O)O)CS[C@H]12` [Ceforanide]: 0.244 ± 0.01.
Next, `CN(C)CCCN1c2ccccc2CCc2ccccc21` [Imipramine hydrochloride]: 0.164 ± 0.026; `COc1ccc(-c2cc(=O)c3c(O)cc(O[C@@H]4O[C@H](CO[C@@H]5O[C@@H](C)[C@H](O)[C@@H](O)[C@H]5O)[C@@H](O)[C@H](O)[C@H]4O)cc3o2)cc1O` [Diosmin]: 0.421 ± 0.085; `COC(=O)N/N=C/c1c[n+]([O-])c2ccccc2[n+]1[O-]` [Carbadox]: 0.163 ± 0.015.
Compound `N=C(N)NC(=O)c1nc(Cl)c(N)nc1N` [Amiloride hydrochloride dihydrate] yielded a growth of 0.387 ± 0.036.
The value for `Nc1nc(Cl)nc2c1ncn2[C@H]1C[C@H](O)[C@@H](CO)O1` [Cladribine] was 0.409 ± 0.08.
Next, `CO[C@@]1(NC(=O)C2SC(=C(C(N)=O)C(=O)O)S2)C(=O)N2C(C(=O)O)=C(CSc3nnnn3C)CS[C@@H]21` (stereo partly specified) [Cefotetan]: 0.0535 ± 0.0059.
The value for `CC(=O)O[C@H]1C[C@@]2(C)[C@@H](C[C@@H](O)[C@H]3[C@@]4(C)CC[C@@H](O)[C@@H](C)[C@@H]4CC[C@@]32C)/C1=C(\CCC=C(C)C)C(=O)O` [Fusidic acid sodium salt] was 0.0498 ± 0.0038; that for `COc1ccc(CN(CCN(C)C)c2ccccn2)cc1` [Pyrilamine maleate] was 0.206 ± 0.052; that for `C#C[C@]1(O)CC[C@H]2[C@@H]3CCC4=Cc5oncc5C[C@]4(C)[C@H]3CC[C@@]21C` [Danazol] was 0.295 ± 0.075.
Regarding `CCN(CC)C(C)CN1c2ccccc2Sc2ccccc21` (stereo unspecified) [Ethopropazine hydrochloride], the growth is 0.156 ± 0.031.
`CCCNC(C)C(=O)Nc1c(C)csc1C(=O)OC` (stereo unspecified) [Articaine hydrochloride]: the growth is 0.257 ± 0.064.
On to `Cc1ccc(Cl)c(Nc2ccccc2C(=O)O)c1Cl` [Meclofenamic acid sodium salt monohydrate], for which the growth was 0.0702 ± 0.014.
In the case of `CC(=O)Nc1ccc(OCC(O)CNC(C)C)cc1` (stereo unspecified) [Practolol], the growth stood at 0.408 ± 0.04.
The value for `CN(C)CCOC(=O)COc1ccc(Cl)cc1` [Meclofenoxate hydrochloride] was 0.355 ± 0.032; that for `NCCNCCNCCNCCN` [Tetraethylenepentamine pentahydrochloride] was 0.337 ± 0.074; that for `C#C[C@]1(O)CC[C@H]2[C@@H]3CCC4=CC(=O)CC[C@@H]4[C@H]3CC[C@@]21C` [Norethindrone] was 0.286 ± 0.041.
The value for `Nc1c(Br)cc(Br)cc1CN[C@H]1CC[C@H](O)CC1` [Ambroxol hydrochloride] was 0.168 ± 0.021; that for `Clc1ccc(C(c2ccccc2Cl)C(Cl)Cl)cc1` (stereo unspecified) [Mitotane] was 0.213 ± 0.018.
The value for `Cc1nc2ccccn2c(=O)c1CCN1CCC(C(=O)c2ccc(F)cc2)CC1` [Pirenperone] was 0.352 ± 0.045.
In turn, `O=c1cc(-c2ccc(O)c(O)c2)oc2cc(O)cc(O)c12` [Luteolin] returned a growth of 0.0806 ± 0.023.
Next, `CC[N+](C)(C)c1cccc(O)c1` [Edrophonium chloride]: 0.384 ± 0.013.
The value for `CCn1cc(C(=O)O)c(=O)c2cc(F)c(N3CCNC(C)C3)c(F)c21` (stereo unspecified) [Lomefloxacin hydrochloride] was 0.04757 ± 0.00021.
